High-throughput results deposited in PubChem by The Scripps Research Institute Molecular Screening Center.
Most compounds without a hit are left out; they make up all but 3.5% or so of the library.
FBW7 act: activators of human E3 ligase FBW7. Q969H0. AlphaScreen FBW7–phospho-cyclin E peptide binding, activator screen. normalized activity (activation), % at 26.1 µM. 0.13% of 650,000 active. AID 1259310; in the data active means normalized activity above about 1.9%;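 further: purified mutant Fbw7 with reduced substrate affinity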
GPR151 ag: activates the human receptor GPR151; activation, % at 11.2 µM; Q8TDV0; PathHunter beta-arrestin GPR151 cells, luminescence; 1% of 650,000 active; in the data active means activation above about 4.9%;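 further: 0% = median of compound wells and 100% = cells with positive control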
MITF inh: blocks human microphthalmia-associated transcription factor; AlphaScreen MITF homodimerization, bead proximity signal; inhibition, % at 2.6 µM; 0.91% of 650,000 active; in the data active means inhibition above about 50%;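 further: 0% = vehicle wells with protein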
TEAD-YAP block: TEAD-YAP interaction inhibition | HEK-TIYL cells, TEAD-Gal4/YAP UAS-luciferase luminescence | 1.4% of 640,000 active | inhibition, % at 9.12 µM; in the data active means inhibition above about 32%;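 further: 0% = median of test compound wells and 100% = reference inhibitor wells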
GPR151 confirm: human GPR151 activation, confirmation screen; activation, % at 11.2 µM; GPR151 PathHunter beta-arrestin cells, luminescence, 90 min; % of EA-reagent control over plate median; AID 1508609; shares compounds with GPR151 ag; 6,700 tested, under 10 active;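 active means mean percent activation across replicates above the confirmation screen cutoff of 4.91%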
GPR119 counter: counter-screen for GPR151 activators: effect on human GPR119. activation, % at 11.2 µM. AID 1508611. 0.3% of 6,700 active. GPR119 PathHunter beta-arrestin cells, luminescence, 90 min; 0 = compound-well median, 100 = enzyme-acceptor control. shares compounds with GPR151 ag;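 active means mean percent activation in the counterscreen above 29.09%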;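 further: counterscreen on off-target GPR119 to flag nonselective hits from the GPR151 activator screen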
Target sequence (Q8TDV5 whole entry, looked up): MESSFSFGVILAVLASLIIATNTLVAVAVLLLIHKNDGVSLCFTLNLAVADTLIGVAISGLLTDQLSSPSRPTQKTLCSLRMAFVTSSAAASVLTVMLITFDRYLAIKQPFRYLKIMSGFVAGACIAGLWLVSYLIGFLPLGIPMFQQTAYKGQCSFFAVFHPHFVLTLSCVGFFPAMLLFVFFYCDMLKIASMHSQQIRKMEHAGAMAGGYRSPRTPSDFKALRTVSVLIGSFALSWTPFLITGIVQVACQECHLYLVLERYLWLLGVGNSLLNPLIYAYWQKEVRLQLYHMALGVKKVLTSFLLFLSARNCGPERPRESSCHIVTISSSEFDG
* hit, by the source's call; · = not tested or not shown; ! = a repeat was not active.

SMILES	FBW7 act	GPR151 ag	MITF inh	TEAD-YAP block	GPR151 confirm	GPR119 counter
O=C(Cc1ccc(F)cc1)Nc1cc(Nc2ccccc2-c2nn[nH]n2)c(C(F)(F)F)cn1	0	-1	2	-3	·	·
CCSc1nc2sc3c(c2c(=O)n1Cc1ccccc1)CC(C)CC3 (stereo unspecified)	0	0	1	-1	·	·
Cn1c(C2CC(=O)N(c3cccc4ccccc34)C2)nc2ccccc21 (stereo unspecified)	0	2	1	9	·	·
COc1ccc(C2=NN3C(C2)c2cc(Br)ccc2OC32C(=O)Nc3ccccc32)cc1 (stereo unspecified)	1	0	25	-63	·	·
CC(CC(=O)Nc1nc2ccc([N+](=O)[O-])cc2s1)c1ccccc1 (stereo unspecified)	0	6.5*	18	16	1	9
CC1=C(C(=O)Nc2cc(C)ccn2)C(c2ccc(N(C)C)cc2)C2=C(CCCC2=O)N1 (stereo unspecified)	0	-1	-8	-1	·	·
CC(C)(C)c1nnc(NC(=O)c2ccc(Cl)nc2Cl)s1	0	8.1*	-10	-39	-1	-5
COc1ccc(C(=O)Nc2ccc(NC(=O)C3CCCCC3)cn2)cc1	0	1	-8	-9	·	·
Nc1nnnn1Cc1cccc([N+](=O)[O-])c1	0	0	13	6	·	·
COc1cccc(OCCCOc2cccc3ccc(C)nc23)c1	0	5.4*	10	9	0	-6
COc1cccc(OC)c1-c1[nH]nc2nc(-c3ccc(=O)[nH]c3)ccc12	0	6.7*	1	7	-1	-4
O=C(NC1CC1)c1cnc(N2CCN(c3ccccn3)CC2)s1	0	5.0*	10	-17	1	3
Cc1c(C(=O)Nc2ccc3c(c2)OCO3)sc2ncn(CC(=O)N3CC(C)CC(C)C3)c(=O)c12 (stereo unspecified)	0	5.0*	13	6	0	1
O=C(NC1(C(=O)Nc2ccc(Br)cc2)CCCCC1)c1cccc(O)c1	0	5.5*	4	9	0	-5
CN1CCN(C(=O)c2cc(S(=O)(=O)N3CCCCC3)c[nH]2)CC1	0	5.3*	7	-5	1	-4
OCCNc1nc(N2CCN(Cc3ccc4c(c3)OCO4)CC2)nc2nc[nH]c12	0	2	6	7	·	·
Clc1nc(Nc2ccc3c(c2)OCO3)c2[nH]cnc2n1	0	-3	7	-16	·	·
O=[N+]([O-])c1ccc(Nc2ccccc2Cl)c([N+](=O)[O-])c1	0	2	11	3	·	·
COc1cc(/C=C2\C(=O)ON=C2c2ccccc2)ccc1OCc1ccc(Cl)cc1	0	2	32	-47	·	·
N#Cc1ccccc1S(=O)(=O)Nc1cccc(C(=O)N2CCOCC2)c1	1	1	13	6	·	·
CC(C)Cc1nnc(-c2cc3ccccc3n2CC(=O)N2CCc3ccccc32)o1	0	5.0*	6	2	-1	-12
O=C1c2ccc([N+](=O)[O-])cc2C(=O)N1CCCCN1C(=O)c2ccc([N+](=O)[O-])cc2C1=O	0	2	0	1	·	·
COc1cc(-c2c(C#N)c(N)n3c(nc4ccccc43)c2C#N)ccc1OCCCC#N	0	7.3*	5	-6	-1	5
COCCN1C=C(C(=O)OC)C(c2cccc(OC)c2OC(C)C)C(C(=O)OC)=C1	0	11*	12	-3	1	0
COC(=O)c1c(NC(=O)CCN2C(=O)c3cccc([N+](=O)[O-])c3C2=O)sc2c1CCC(C)C2 (stereo unspecified)	0	0	7	5	·	·
SMILES	FBW7 act	GPR151 ag	MITF inh	TEAD-YAP block	GPR151 confirm	GPR119 counter
COc1ccccc1C(=O)NC1(C(F)(F)F)NC(=O)N(c2ccc(C)c(C)c2)C1=O (stereo unspecified)	1	7.3*	-1	-5	0	-7
CCCOc1cccc(C(=O)Nc2cccc(-c3nc4ccccc4[nH]3)c2)c1	0	1	2	-2	·	·
COCCNCCOc1ccc(C)cc1C	0	8.1*	35	-4	2	17
CCCCNC(=O)CC1Nc2c3ccccc3nc(=S)n2C1=O (stereo unspecified)	0	9.6*	14	-5	-2	-15
N#Cc1ccc2c(c1)N(Cc1ccccc1F)C(=O)C1CCCN21 (stereo unspecified)	0	2	-3	5	·	·
O=C(NCc1ccccc1)c1cc2cc([N+](=O)[O-])ccc2oc1=O	0	13*	0	-2	0	4
COc1ccccc1CNC(=O)CCc1cn(C)c2ccccc12	0	5.9*	-2	-4	0	0
COc1cc(CN2CCC(c3nc(-c4ccc5c(c4)OCO5)no3)CC2)cc(OC)c1	0	0	19	-10	·	·
O=C(C1CC12CCN(Cc1ccc3c(c1)CCO3)CC2)N1CCc2ccccc2C1 (stereo unspecified)	0	1	-5	-10	·	·
CC1=CC2=NC(=O)/C(=C\c3ccc(OCc4ccccc4[N+](=O)[O-])cc3)C(=N)N2O1	0	-6	8	-26	·	·
CCN1CCN(S(=O)(=O)c2ccc(OC)c(I)c2)CC1	0	11*	5	6	0	-6
Cc1ncc(CO)c(/C=N/NC(=O)c2ccccc2O)c1O	-2	3	49	-3	·	·
COc1ccc(/C=C2\SC(=O)NC2=Nc2ccccc2)cc1	0	1	20	-31	·	·
CC1(C(=O)O)CCC(C(=O)Nc2ccc(Nc3ccccc3)cc2)C1(C)C (stereo unspecified)	0	1	12	-1	·	·
COc1ccc(C(=O)N(Cc2cccs2)C2CC(C)(C)NC(C)(C)C2)cc1	1	7.4*	5	13	0	5
Cc1ccnc(SCC(=O)N2CCc3ccccc32)n1	0	5.4*	-6	-40	0	9
COCCC(=O)NCC1Cc2c(F)ccc(-c3ccc(C(=O)C4CC4)cc3)c2O1 (stereo unspecified)	0	-1	1	-25	·	·
O=C(COc1ccc(Cl)cc1)NCCCS(=O)(=O)N1CCN(c2ncccn2)CC1	0	7.5*	2	-9	1	0
NC(C(=O)N1CCN(c2ccc3cnccc3c2)CC1)c1ccc(-c2ccccc2)cc1 (stereo unspecified)	0	7.5*	12	-4	0	2
COc1cccc(C(=O)N2CCN(Cc3ccccc3Cl)CC2)c1	0	-1	40	-14	·	·
O=C(CN1C(=O)S/C(=C\c2cccs2)C1=O)N1CCCC1	0	5.5*	14	-3	0	3
CCOc1ccc(NC(=O)CN2N=NC3C(=O)N(c4ccc(Cl)cc4)C(=O)C32)cc1 (stereo unspecified)	0	5.7*	2	8	0	7
COc1cccc2c1CC(C(=O)Nc1ccc(-c3cn[nH]c3C)cc1OCCN(C)C)CO2 (stereo unspecified)	0	6.8*	10	7	0	-2
COc1cc(C2NC(=O)NC(C)=C2C(C)=O)cc([N+](=O)[O-])c1O (stereo unspecified)	0	7.8*	24	9	1	10
